# Out of some 210,000 compounds screened, about 5,900 (2.8%) were called active. Inconclusive results (about 5%) are left out. The entries come from a sample that favours actives as a whole. A call without a number means that no potency is given here. Values without a mark were called inactive. Calls come from the whole dose curve; as a rule, active = well fitted activation curve with a large enough effect; inconclusive = small, poorly fitted or top-dose-only effect; inactive = no such curve, though single readings can be large or run the other way.
# Assay: qHTS Assay for Enhancers of SMN2 Splice Variant Expression; note: nearly all actives have a fitted effect of over 55% in size
# Conditions: HEK293 SMN2-luciferase splicing reporter, luminescence, 30-36 h; series mostly up to 46.1 µM
# In short: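 HEK293 cells carry an SMN2 minigene-luciferase reporter in which exon 7 inclusion puts luciferase in frame. Cells were seeded at 2000 cells/well, attached for 10-12 hours, then exposed to compounds for 30-36 hours at 37C before ONE-Glo luminescence.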
# Potency is the fitted concentration of half-maximal effect.
SMILES,Potency,"activity change, positive = activation"
Cc1ccc(-c2cc(C(F)(F)F)c(C#N)c(SCC(=O)Nc3ccccc3)n2)cc1,inactive,
COc1ccccc1C(=O)CSc1cccc[n+]1[O-],inactive,
CC(=O)OC(C(=O)NC1CCCCC1)c1ccccc1 (stereo not given),inactive,
COc1ccc(-c2nnco2)cc1OC,inactive,
Cc1ccccc1-c1nc(CS(=O)(=O)CC(=O)Nc2cc(Cl)cc(Cl)c2)c(C)o1,inactive,
CCc1cc(C(N)=O)c(NC(=O)c2ccc(OC)cc2)s1,11.2 µM (active),
CCOc1ccc(-c2nnc(-c3ccco3)o2)cc1,1.12 µM (active),
Cc1cccc(N(CC(=O)Nc2ccc(-c3nc4ccc(C)cc4s3)cc2)S(C)(=O)=O)c1,inactive,
O=C(Nc1ccon1)c1sc2ccccc2c1Cl,17.8 µM (active),
COc1ccc(C(=O)CSc2nnc(COc3ccccc3)n2Cc2ccco2)cc1,inactive,
COc1cccc(C(=O)N(Cc2cccc(Cl)c2)Cc2ccco2)c1,inactive,
Cc1cc(C)c2nc(NC(=O)C3CCCO3)sc2c1 (stereo not given),12.6 µM (active),
Cc1csc(-c2coc3cc(O[C@@H]4O[C@H](CO)[C@@H](O)[C@@H](O)[C@H]4O)ccc3c2=O)n1,20 µM (active),
O=C(CC1Oc2ccccc2NC1=O)NCc1ccc(F)cc1 (stereo not given),inactive,
N#Cc1ccc(CSc2nnc3ccccn23)cc1,inactive,
CC(=O)Nc1ccc(-c2csc(NC(=O)Nc3ccccc3)n2)cc1,inactive,
Cc1cc(NC(=O)Nc2ccccc2[N+](=O)[O-])no1,inactive,
O=C(c1ccc2c(c1)N(Cc1ccc(Cl)cc1)C(=O)c1ccccc1S2(=O)=O)N1CCCCC1,inactive,
O=S(=O)(Nc1ccccn1)c1ccc(Oc2ccccc2)cc1,inactive,
COc1ccc(NC(=O)c2sc(N)nc2-c2ccccc2)cc1,inactive,
Cc1nnc(SCC(=O)N2CCc3ccccc32)n1-c1ccccc1,inactive,
c1ccc(CN=C2Nc3ccccc3CS2)nc1,12.6 µM (active),

SMILES,Potency,"activity change, positive = activation"
Cc1ccc2nc(CC(=O)c3ccc4ccccc4c3)c(=O)[nH]c2c1,,-3.77% [at 9.22 µM]
CCCCOc1ccc(C(=O)Nc2cccc(-c3nc4ccccc4o3)c2C)cc1,inactive,
O=C(/C=C/c1ccc(Cl)cc1)Nc1ccc(S(=O)(=O)Nc2ncccn2)cc1,inactive,
CCCC12CN3CC(C)(CN(C1)C3c1ccccc1Cl)C2=O (stereo not given),inactive,
c1ccc(-c2ccccc2OCCN2CCCCC2)cc1,inactive,
Cc1ccc(S(=O)(=O)n2nc(-c3ccc(Cl)cc3)nc2NCc2ccccc2)cc1,inactive,
COc1ccc(-n2c(C)cc(C(=O)CSc3nnc(-c4cccs4)o3)c2C)cc1,inactive,
Cc1cccc(-c2nnc(SCC(=O)N3CCCc4ccccc43)o2)c1,inactive,
CCOC(=O)N1CCc2c(sc3c2c(=O)n(Cc2ccccc2)c(=O)n3CC(=O)Nc2cccc(C)c2)C1,inactive,
Cc1cnc(C(=O)OCC(=O)N2CCc3ccccc32)cn1,inactive,
COc1ccc(NC(=O)c2c(C)oc3c2CCCC3)cc1,inactive,
COc1ccc(-c2nc(-c3ccccc3)no2)c(OC)c1,0.447 µM (active),
CCOc1nc(-c2ccc(OC)cc2)ccc1-c1noc(-c2cc(OC)c(OC)c(OC)c2)n1,inactive,
Cc1ccc(OCCn2c(CNc3ccccc3C)nc3ccccc32)cc1,inactive,
CCOc1ccc(CNCCSc2nnnn2C)cc1,inactive,
Cc1c(O)cc(O)c2c(=O)c(-c3ccc(O)cc3)coc12,inactive,
COc1cccc(C(=O)NC2=NC(c3ccc(N(C)C)cc3)CC(=O)N2)c1 (stereo not given),inactive,
CCOC(=O)C1=C(c2ccccc2)Nc2ncnn2C1c1ccc(Cl)cc1 (stereo not given),inactive,
Nc1nonc1C(=O)NCCc1ccccc1,inactive,
CCOc1ccccc1C(=O)NC1(C(F)(F)F)NC(=O)N(CCc2ccc(OC)c(OC)c2)C1=O (stereo not given),inactive,
N#Cc1c(NC(=O)C2CCCO2)sc2c1CCCCC2 (stereo not given),6.31 µM (active),
C/C(=N\NC(=O)c1nc(C)cc(C)n1)c1ccccc1,11.2 µM (active),

SMILES,Potency,"activity change, positive = activation"
COc1ccc(-c2csc(N3CCN(Cc4ccc5c(c4)OCO5)CC3)n2)cc1,inactive,
COCC(=O)N1CCC2(CCCN(c3ccccc3)C2)CC1,inactive,
CCOC(=O)C1CCN(C(=O)CSc2c3c(nc4ccc(Cl)cc24)CCCC3)CC1,inactive,
COc1ccc2c(c1)Cc1sc(NC(=O)c3ccccc3Br)nc1-2,inactive,
CC(C)(C)c1ccc(/C=C/C(=O)NC2CCS(=O)(=O)C2)cc1 (stereo not given),inactive,
O=C(NC1=NCCS1)[C@H](Cc1ccccc1)N1C(=O)c2ccccc2C1=O,inactive,
CCOc1ccc2nc(C(=O)N3CCCC(C)C3)sc2c1 (stereo not given),2.82 µM (active),
O=c1cc(COc2cccc(C(F)(F)F)c2)nc2sc3c(n12)CCCC3,inactive,
CCOC(=O)N1CCc2c(sc3c2c(=O)n(-c2ccc(CC)cc2)c(=O)n3C)C1,inactive,
O=C(Cn1c(-c2cncs2)nc2ccccc21)NC1CCCC1,inactive,
Oc1cccc2ccc(/C=C/c3ccc(Br)s3)nc12,8.91 µM (active),
CCc1cc(C(c2ccccc2OC)N2CCOCC2)c(NC(=O)c2ccccc2)s1 (stereo not given),inactive,
Cc1cc2nc(SCCN3CCOCC3)[nH]c2cc1C,14.1 µM (active),
COc1ccccc1NC(=O)/C=C/C(N)=O,inactive,
NS(=O)(=O)c1ccc(Nc2nc(-c3ccccc3)cs2)cc1,inactive,
COc1ccc(NC(=O)c2ccc(C#CC(C)(C)O)cc2)cc1,inactive,
O=C(O)CCCCc1nc2ccccc2s1,inactive,
O=C(NCCc1c[nH]c2ccccc12)C(=O)NCC1CCCO1 (stereo not given),inactive,
COc1cccc(/C=C/C(=O)Nc2ccc3c(c2)OCCO3)c1,11.2 µM (active),
O=C(C1CC1)N1CCc2cc(Br)cc(S(=O)(=O)N3CCN(c4ccccc4F)CC3)c21,inactive,
Cc1ccc(C(C(=O)NCc2ccco2)N(CC2CCCO2)C(=O)Cn2nnc3ccccc32)cc1 (stereo not given),inactive,
